This is a sample that favours compounds with a hit; in the whole collection about 2.8% have one here.
ERa coact pot: enhancers of ERα–SRC-1 coactivator binding, primary screen, biochemical, TR-FRET, ERα LBD, low estradiol; TR-FRET ERalpha-LBD/SRC-Cy5 coactivator binding, 2 h; 100 = basal binding, no effect; AID 639, 2007; coactivator binding (% of control), % at 25.6 µM; 1.3% of 86,000 active; in the data active = activity above about 200%;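 also: binding measured in presence of low estradiol as agonist stimulus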
ERa SRC1 inh: ERα–SRC-1 coactivator interaction inhibitors, primary screen, biochemical, TR-FRET, ERα LBD, estradiol-bound. inhibition, % at 25.6 µM. 1.7% of 86,000 active. Estrogen receptor (Homo sapiens), P03372. AID 629, 2007. TR-FRET ER-alpha LBD / SRC-1 peptide; in the data active = inhibition above about 50%
EphB4 ephrin blk: EphB4-ephrin-B2 interaction antagonists, primary screen, biochemical, TNYL-RAW peptide probe, fluorescence polarization; EphB4 LBD / TNYL-RAW-Alexa532 peptide; inhibition, % at 7 µM; 0.15% of 97,000 active;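 active = inhibition above the screen-wide mean inhibition plus 3 SD, cut at about 15% in these data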
ERb coact inh: inhibitors of ERβ-SRC1 coactivator interaction, primary screen, biochemical, TR-FRET, ERβ LBD, SRC-1 peptide; TR-FRET ER-beta LBD / SRC1-Cy5 peptide binding; receptor agonist-loaded with 1 µM estradiol; 1.3% of 86,000 active; Estrogen receptor beta (Homo sapiens), Q92731; inhibition, % at 25.6 µM; AID 633, 2007;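 active = compounds whose percent inhibition of the receptor-coactivator binding signal exceeds about 50% in the single-dose screen, limit read from the data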
Target sequence (Q92731 whole entry, looked up, the tested form may be a part): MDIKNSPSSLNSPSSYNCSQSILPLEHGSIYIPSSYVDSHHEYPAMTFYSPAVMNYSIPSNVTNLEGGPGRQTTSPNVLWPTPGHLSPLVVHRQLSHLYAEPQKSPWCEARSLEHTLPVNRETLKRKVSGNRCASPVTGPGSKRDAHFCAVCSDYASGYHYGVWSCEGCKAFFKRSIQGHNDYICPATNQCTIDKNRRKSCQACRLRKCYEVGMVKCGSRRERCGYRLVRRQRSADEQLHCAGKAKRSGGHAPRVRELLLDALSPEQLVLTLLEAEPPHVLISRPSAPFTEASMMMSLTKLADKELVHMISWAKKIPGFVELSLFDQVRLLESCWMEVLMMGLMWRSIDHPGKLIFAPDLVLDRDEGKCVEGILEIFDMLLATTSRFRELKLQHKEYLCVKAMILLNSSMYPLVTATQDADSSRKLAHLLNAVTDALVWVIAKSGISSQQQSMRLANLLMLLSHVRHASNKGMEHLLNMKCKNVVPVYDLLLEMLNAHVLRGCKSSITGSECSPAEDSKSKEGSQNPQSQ
Numbers stand for hits; i = inactive; nt = not tested or not shown; [ ] = another dose, or the depositor's remark.

SMILES | ERa coact pot | ERa SRC1 inh | EphB4 ephrin blk | ERb coact inh
Cc1nnsc1NC(=O)OCC(C)(C)C | i | i | i | i
Cc1cc(C(=O)Nc2sc3c(c2C#N)CCC3)no1 | i | 53.1[fluorescence artefact?] | i | 63.9
CCOc1ccc(C(=O)Nc2cc(C)c3c(=O)oc4ccccc4c3n2)cc1 | 315[fluorescence artefact?] | i | i | i
N/C(COc1cccc(C(F)(F)F)c1)=N\NC(=O)c1cccnc1Oc1ccccc1 | i | i | i | i
CCOC(=O)Cc1cc(=O)n2[nH]c(-c3ccc(C)cc3)cc2n1 | i | 73 | i | 56
COc1cc(-c2nnc(-c3ccc(S(=O)(=O)c4ccccc4)cc3)o2)cc(OC)c1OC | i | 58 | i | i
Cc1ccc(C(=O)C2(C)C3c4cc(Br)ccc4OC(=O)C32C(=O)c2ccco2)cc1 (stereo not given) | i | i | i | i
CC1(C)C(=O)Nc2ccccc2N1C(=O)COC(=O)C12CC3CC(CC(O)(C3)C1)C2 | i | 88[fluorescence artefact?] | i | 78[fluorescence artefact?]
c1ccc2c(c1)OCC(c1nnc3sc(-c4cnccn4)nn13)O2 (stereo not given) | i | 92[fluorescence artefact?] | i | 82[fluorescence artefact?]
Cc1ccc2cc(C#N)c(N3CCCN(C(=O)C4CCCO4)CC3)nc2c1 (stereo not given) | i | i | i | i
COc1ccc(C2c3c(oc4ccccc4c3=O)C(=O)N2c2ccccn2)cc1OC (stereo not given) | i | i | nt | i
O=C(Nc1ccccc1N1CCOCC1)c1cc(-c2ccco2)nc2ccccc12 | i | 87[fluorescence artefact?] | i | 79
Cn1c(C(=O)Nc2ccc3c(c2)OCO3)cc2c(=O)n(C)c3ccccc3c21 | i | 77 | nt | 59
Nn1c(SCC(=O)Nc2cccc(F)c2)nnc1C1CCCCC1 | i | i | i | i
O=C1c2ccsc2SCCN1Cc1ccc(Cl)cc1 | i | i | i | 55.9[fluorescence artefact?]
COc1ccc2nc3oc(C(=O)N4CCN(c5cccc(Cl)c5)CC4)cc3cc2c1 | i | 62.1[fluorescence artefact?] | i | i
O=C(Cc1ccc(S(=O)(=O)N2CCOCC2)s1)Nc1ccc2c(c1)CCC2 | i | i | i | i
O=C1NC(c2ccccn2)Nc2sc3c(c21)CCC3 (stereo not given) | i | i | i | i
CCn1c(SCC(=O)Nc2ccc3c(c2)OCCO3)nnc1-c1ccco1 | i | i | i | i
CCCCCNC(CC(=O)Nc1ccc(OC)cc1)C(=O)O (stereo not given) | 788[fluorescence artefact?] | i | nt | i
CC(=O)c1sc(NC(=O)c2ccco2)nc1-c1ccccc1 | i | i | i | i
CCCC(=O)NC1C2CC3CC(C2)CC1C3 (stereo not given) | i | 83[fluorescence artefact?] | i | i
CCCOCCOC(=O)C1=C(C)NC(=O)NC1c1cc(Cl)c(O)c(OC)c1 (stereo not given) | i | i | i | i
CCn1c(SCC(=O)Nc2ccc3c(c2)c2ccccc2n3CC)nnc1-c1ccco1 | i | 63 | i | i
CCOC(=O)CCn1c(=O)c2c(nc(Br)n2Cc2ccccc2)n(C)c1=O | i | i | i | i
SMILES | ERa coact pot | ERa SRC1 inh | EphB4 ephrin blk | ERb coact inh
CCn1c(SCC(=O)NCc2cccs2)nnc1-c1cccs1 | i | i | i | i
CCOC(=O)Cc1nn(C)c(=O)c2ccccc12 | i | i | i | 62.8
CCOC(=O)C1=C(O)/C(=C/c2ccc(C)o2)SC1=NC(=O)c1ccccc1C | i | 64.0[fluorescence artefact?] | i | i
O=C(NCCC1=CCCCC1)C1CCCN(c2nc3ccccc3o2)C1 (stereo not given) | i | i | i | i
CCCC1=[N+](CC)CCn2c(C)ccc21 | i | i | i | i
Cc1ccc(NC(=S)N2CCC(N(C)CC3CCCO3)CC2)c(C)c1 (stereo not given) | i | i | i | i
CSc1ccccc1NC(=O)COc1ccccc1Cl | nt | nt | i | nt
O=C(CN1C(=O)c2ccccc2C1=O)Nc1ccc(-c2nc3ccccc3o2)cc1 | 213 | i | i | i
CSc1ccc(N2C(=O)NC3(CCCCC3)C2=O)cc1 | i | i | i | i
N#Cc1c(N)nc(SC2CCCCC2=O)c(C#N)c1-c1ccco1 (stereo not given) | 217[fluorescence artefact?] | i | i | i
COc1ccc(C2c3c(oc4ccccc4c3=O)C(=O)N2c2ccccn2)cc1 (stereo not given) | 218 | i | i | i
N#Cc1c(N)nc(SCc2ccccc2)c(C#N)c1-c1ccco1 | 213 | i | i | i
Cc1cc(SCC(=O)Nc2ccccc2)nc(C)n1 | i | 72[fluorescence artefact?] | i | i
O=C(O)c1cccc(-n2cccc2/C=N/O)c1 | i | 76[fluorescence artefact?] | i | 77[fluorescence artefact?]
COC(=O)/C(=C\Nc1ccc(Cl)cc1Cl)NC(=O)c1ccc(Cl)cc1Cl | i | 74[fluorescence artefact?] | i | i
Cc1nnc(NC(=O)CSc2nc3c(c(=O)n2CCc2ccccc2)SC(C)C3)s1 (stereo not given) | i | 69 | nt | i
C=CCn1nnnc1SCC(=O)Nc1cccc(OC)c1 | i | i | nt | i
CCOC(=O)c1ccc(NC(=O)N2CCc3ccccc32)cc1 | 241[fluorescence artefact?] | i | i | i
C=CCn1c(=O)c(C#N)cc2c(=O)n3ccccc3nc21 | i | 55 | i | 57
Cc1ccc(S(=O)(=O)N2CCCN(c3nc4cc(C)ccc4cc3C#N)CC2)cc1 | 350[fluorescence artefact?] | i | i | i
CCOC(=O)c1ccc(NC(=O)CSc2nnc(-c3cccs3)n2C)cc1 | i | i | i | i
O=C(OCc1nnc(-c2ccccc2)o1)c1ccc(S(=O)(=O)NCc2ccco2)cc1 | i | 53.4[fluorescence artefact?] | i | i
COc1ccc(CC(=O)N2CC(C)CC(C)C2)cc1OC (stereo not given) | i | i | i | 84.2[fluorescence artefact?]
Cc1cc(NC(=O)CSc2nc3ccccc3c(=O)n2Cc2ccc(F)cc2)no1 | 232[fluorescence artefact?] | i | i | 50[fluorescence artefact?]
CCn1c(SCC(=O)c2ccc(CNC(C)=O)o2)nnc1-c1cccs1 | i | 58 | i | i
SMILES | ERa coact pot | ERa SRC1 inh | EphB4 ephrin blk | ERb coact inh
O=C(Nc1nccs1)c1nc(-c2ccccc2)n(-c2ccccc2)n1 | 343 | i | i | i
CN(C)CCCNc1cn[nH]c(=O)c1Cl | i | i | i | i
CC(C)CC(NC(=O)C1CCCCC1)C(=O)N1CCN(c2ccccn2)CC1 (stereo not given) | i | i | i | i
Cc1cc(C(=O)Nc2ccc(N3CCOCC3)cc2)c2ccccc2n1 | i | i | i | i
CC1=C(C(=O)c2ccccc2)C(c2cn(-c3ccccc3)nc2-c2ccc(Cl)cc2)NC(=S)N1 (stereo not given) | 282[fluorescence artefact?] | i | i | i
CCCCN(CC)S(=O)(=O)N1CCC(C(=O)NCc2ccc(F)cc2)CC1 | i | i | i | i
Cc1cc(C)n2nc(SCc3cc(=O)oc4cc(O)ccc34)nc2n1 | i | 58 | i | 62[fluorescence artefact?]
c1coc(C2Nc3cccc4cccc(c34)N2)c1 | i | 74[fluorescence artefact?] | i | 78[fluorescence artefact?]
Cn1c(SCC(=O)Nc2cccc(F)c2)nnc1-c1cc2ccccc2o1 | 688[fluorescence artefact?] | i | i | i

High-throughput results: PubChem BioAssay, several laboratories
